High-throughput results deposited in PubChem BioAssay by National Center for Advancing Translational Sciences (NCATS).
The list is not random: actives were taken first. Their share in the collection is about 3.1%.
p53null 39C tox: qHTS Screen for Compounds that Selectively Target Cancer Cells with p53 Mutations: Cytotoxicity of p53 Null Cells at the Nonpermissive Temperature; Potency, µM (doses to about 46.1 µM), without a hit: top-dose activity, negative = cell killing, most hits filed as cytotoxic; 55,000 tested, 0.97% active; H1299 p53-null (neo) cells, 39C, ATPlite viability, 24 h; AID 904, 2007;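 also: potency is read from the fitted curve at half-maximal effect; 0% = DMSO only and -100% = full killing by 100 µM tamoxifen; nearly all actives have a fitted effect of over 50% in size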
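Luminescent ATP signal reported cell survival after H1299 lines (neo, p53 null; or p53 A138V) received up to 46 uM compound and 24 hr incubation at 39C.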
PMP22 txn: Cell-based coincidence reporter assay to measure PMP22 gene transcription in S16 Pmp22-F2sN cells - Primary screen. S16 Pmp22-F2sN Schwann cells, FLuc/NLuc coincidence luminescence, 24 h. Potency, µM (top dose mostly 57.5 µM), without a hit: at the highest dose activity change, negative = inhibition, actives largely listed as inhibitors. 43,000 tested, 2% active. AID 1508649, 2021; active = clear falling dose curves in both reporters; inconclusive = both reporters move, but less clearly or upward; inactive = either reporter flat; the % is the NLuc reporter signal; also: potency is read from the fitted curve at half-maximal effect; % is scaled to controls: 0 for no effect and ±100 for the full control effect
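Transcriptional readout in edited S16(c9) cells: two luciferases reported from the Pmp22 locus, measured in turn after 24 h compound incubation.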
SKOV3 invasion: Primary qHTS assay for Inhibitors of ovarian cancer metastasis using an organotypic tumor microenvironment (TME) model; 46,000 tested, 0.1% active; Potency, µM (series often up to 45.8 µM), for inactives: top-dose activity change, negative = inhibition, actives largely listed as inhibitors; AID 1963576, 2024; SKOV3ip1-GFP adhesion/invasion on 3D omental model, fluorescence;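 also: potency is read from the fitted curve at half-maximal effect; plate controls were DMSO wells for no effect and tomatine positive control wells for full effect; nearly all actives have a fitted effect of over 65% in size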
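qHTS, 4-pt dose (0.36-46 umol/L); SKOV3ip1-GFP, 1,200 cells/well, no FBS; primary omental fibroblast/mesothelial co-culture 48 h pre-grown; 2 h RT + 16 h 37 C; PBS wash, 4% PFA; GFP count 488/509 nm.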
mTORC1 inh: Acumen qHTS Assay for Inhibitors of the mTORC1 Signaling Pathway in MEF (Tsc2-/-, p53-/-) Cells: Sytravon. Tsc2-/- p53-/- MEF, phospho-rpS6 immunofluorescence/PI, 24 h. Potency, µM (titrated, usually from 38.3 µM), without a hit: at the top dose activity change, negative = inhibition, most hits filed as inhibitors. 44,000 tested, 0.78% active;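 also: potency is read from the fitted curve at half-maximal effect; plate controls were DMSO for no effect and rapamycin for full effect; nearly all actives have a fitted effect of over 50% in size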
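Immunofluorescence of rpS6 phosphorylation in Tsc2-/-, p53-/- MEFs after 24 h compound exposure, normalized to propidium iodide signal. Activity is expressed as % positive cells, thresholded with 7.5 nM rapamycin.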
S16 viability: Cell viability qHTS assay in S16 Pmp22-F2sN cells | 43,000 tested, 0.48% active | S16 Pmp22-F2sN Schwann cells viability, CellTiter-Glo, 24 h | Potency, µM (top dose mostly 57.5 µM), inactives show top-dose activity change, negative = cytotoxicity, usual class: cytotoxic; also: potency is read from the fitted curve at half-maximal effect; % is scaled to controls: 0 for no effect and ±100 for the full control effect; nearly all actives have a fitted effect of over 65% in size
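Used to flag compounds lowering reporter output through toxicity, this quantitative HTS measures ATP-based CellTiter-Glo luminescence in S16 Pmp22-F2sN Schwann cells after 24 h compound exposure at 37C.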
p53null 32C tox: qHTS Screen for Compounds that Selectively Target Cancer Cells with p53 Mutations: Cytotoxicity of p53 Null Cells at the Permissive Temperature | H1299-neo p53 null cells, ATP luminescence, 24 h, 32C | Potency, µM (series often up to 46.1 µM), for inactives: at the highest dose activity change, negative = cytotoxicity, hits mostly cytotoxic | 55,000 tested, 0.62% active | AID 903, 2007;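 also: potency is read from the fitted curve at half-maximal effect; 0% = DMSO only and -100% = full killing by 100 µM tamoxifen; nearly all actives have a fitted effect of over 55% in size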
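AC50 values derive from Hill modelling of qHTS concentration-response data (up to 46 uM) in H1299-neo cells. Cells were treated 24 h at 32C following overnight attachment at 37C; viability was read as cellular ATP.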
NLuc saturating: Biochemical NLuc saturation counterscreen for small molecule modulators of PMP22 gene expression - Nano-Glo assay | 690 tested, 4% active | shares compounds with PMP22 txn | AID 1508638, 2021 | Potency, µM (doses to about 57.5 µM), for inactives: top-dose activity change, negative = inhibition, most hits filed as inhibitors | Secreted NLuc enzyme (filtered S16 cell medium), Nano-Glo luminescence; also: potency is read from the fitted curve at half-maximal effect; % is scaled to controls: 0 for no effect and ±100 for the full control effect
NLuc Km ctr: Biochemical coelenterazine-based NLuc counterscreen for small molecule modulators of PMP22 gene expression - Km assay. shares compounds with PMP22 txn. secreted NLuc enzyme, coelenterazine luminescence, Km conditions. AID 1508639, 2021. 690 tested, 5% active. Potency, µM (doses to about 57.5 µM), without a hit: at the top dose activity change, negative = inhibition, actives largely listed as inhibitors; also: potency is read from the fitted curve at half-maximal effect; % is scaled to controls: 0 for no effect and ±100 for the full control effect
FLuc counter: Biochemical FLuc counterscreen for small molecule modulators of PMP22 gene expression; shares compounds with PMP22 txn; purified P. pyralis FLuc, luminescence, 10 min; Potency, µM (highest dose often 57.5 µM), without a hit: at the highest dose activity, negative = inhibition, hits mostly inhibitors; 690 tested, under 10 active; AID 1508640, 2021; also: % of control where 0% means no effect
S16 viab conf: Cell viability qHTS assay in S16 Pmp22-F2sN cells - Confirmatory screen | S16 Schwann cells viability, CellTiter-Glo ATP luminescence, 24 h | Potency, µM (titrated, usually from 57.5 µM), for the others: at the top dose activity change, negative = viability loss, usual class: cytotoxic | shares compounds with PMP22 txn | 690 tested, 7% active; also: potency is read from the fitted curve at half-maximal effect; % is scaled to controls: 0 for no effect and ±100 for the full control effect
PMP22 txn cnf: Cell-based coincidence reporter assay to measure PMP22 gene transcription in S16 Pmp22-F2sN cells - Confirmatory screen. Potency, µM (series often up to 57.5 µM), inactives show top-dose activity change, negative = inhibition, usual class: inhibitors. S16 Schwann cells Pmp22-F2sN, dual luciferase, 24 h. 690 tested, 22% active. shares compounds with PMP22 txn; active = clear falling dose curves in both reporters; inconclusive = both reporters move, but less clearly or upward; inactive = either reporter flat; the % is the FLuc reporter signal; also: potency is read from the fitted curve at half-maximal effect
PMP22 HiBiT cnf: Cell-based HiBiT reporter assay to measure PMP22 protein expression in S16 Pmp22-HiBiT cells - Confirmatory screen; shares compounds with PMP22 txn; 95 tested, under 10 active; S16 Schwann cells Pmp22-HiBiT, luminescence, 48 h; Potency, µM (top dose mostly 27.9 µM), inactives show at the top dose activity change, negative = inhibition, hits mostly inhibitors
Target sequence (P25094 whole entry, looked up): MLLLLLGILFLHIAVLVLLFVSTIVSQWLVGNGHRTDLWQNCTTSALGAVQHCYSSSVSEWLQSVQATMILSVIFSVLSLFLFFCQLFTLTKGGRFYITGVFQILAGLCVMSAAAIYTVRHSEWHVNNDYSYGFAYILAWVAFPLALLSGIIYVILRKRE
Starred values were filed as active, the others as inactive; i = inactive; ? = inconclusive; / = not tested or not shown. Unless noted, calls follow the shape of the dose curve; as a rule, active = well fitted curve in the direction sought with a large enough effect; inconclusive = small, poorly fitted or top-dose-only effect, or another doubt; inactive = no such curve, though single readings can be large; an effect the other way counts as inactive or inconclusive.

SMILES	p53null 39C tox	PMP22 txn	SKOV3 invasion	mTORC1 inh	S16 viability	p53null 32C tox	NLuc saturating	NLuc Km ctr	FLuc counter	S16 viab conf	PMP22 txn cnf	PMP22 HiBiT cnf
C[C@@H]1[C@@H](C(=O)C[C@H]2O[C@@H]3O[C@]4(C)CC[C@@H]5[C@H](C)CC[C@@H]([C@H]2C)[C@@]35OO4)O[C@@H]2O[C@]3(C)CC[C@H]4[C@H](C)CC[C@@H]1[C@@]24OO3	/	/	2.8%	/	/	/	/	/	/	/	/	/
N#C[C@H](O[C@@H]1O[C@H](CO[C@@H]2O[C@H](CO)[C@H](O)[C@H](O)[C@H]2O)[C@H](O)[C@H](O)[C@H]1O)c1ccccc1	/	/	-17.6%	/	/	/	/	/	/	/	/	/
C[C@@H]1CC[C@H]2[C@@H](C)C(=O)O[C@@H]3O[C@@]4(C)CC[C@H]1[C@]32OO4	/	/	-4.4%	/	/	/	/	/	/	/	/	/
COc1ccc(NC(=O)Cn2c(=O)c3cccn3c3ccccc32)cc1Cl	90.2%	?	-6.4%	-1.4%	11.7%	15.8%	/	/	/	/	/	/
Cc1c(Cl)cccc1NC(=O)c1oc2ccc(S(=O)(=O)N3CCC4(CC3)OCCO4)cc2c1C	-0.4%	13.9µM*	-0.2%	13.1µM*	?	-0.5%	-15.4%	-3.1%	-4.5%	-23.8%	?	15.2%
COC[C@H]1OC(=O)c2coc3c2[C@@]1(C)C1=C(C3=O)[C@@H]2CC[C@H](O)[C@@]2(C)C[C@@H]1OC(C)=O	/	/	5.9%	/	/	/	/	/	/	/	/	/
COc1ccccc1NC(=O)Cn1c(=O)n(-c2cccc(Cl)c2)c(=O)c2sc3ccccc3c21	?	10µM*	i	1.2%	1.5%	-3.9%	-3.8%	5.1%	0.8%	?	6.48µM*	6.45µM*
COc1ccc(CN2CCN(c3ncnc4sc5c(c34)CCCC5)CC2)cc1F	53.1%	5.32µM*	2.9%	-5.8%	?	56.9%	-19.8%	-2.0%	-12.6%	-22.9%	?	/
CCc1ccc(OCC(=O)Nc2cc3oc4ccccc4c3cc2OC)cc1	-22.5%	6.45µM*	i	1.2%	4.4%	?	5.5%	2.0%	3.1%	-13.0%	18.3µM*	10.8%
